Measured values from PubChem BioAssay.
The source made the active and inactive calls.

How the values were obtained:
[1] = system: Plasmodium falciparum Sir2 (PF13_0152, Sir2A); assay: pfSir2 binders on small-molecule microarrays, primary screen, biochemical, small-molecule microarray, 635 nm fluorescence (AID 1098); details: small-molecule microarray binding, fluorescence 635 nm; higher = more signal;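 note: score merges spot fluorescence intensity with its signal-to-noise ratio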
[2] = small-molecule microarray binders of probe aDKK1, primary screen, biochemical, biotinylated probe, 635/667 nm fluorescence (AID 1099); details: higher = more signal;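 note: score merges 667nm spot fluorescence with signal to noise across triplicate slides; reference of the scale not given here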
[3] = small-molecule microarray binders of probe aCHRDL2, primary screen, biochemical, biotinylated probe, 635/667 nm fluorescence (AID 1100); details: higher = more signal
[4] = splicing luciferase reporter signal modulators, primary screen, spliceosome inhibition project, cell-based, HEK293, splice +/- reporter (AID 1101); details: luminescence, 24 h, higher = more signal, called active from +8 up or from −8 down;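 note: HEK293 cells carrying a splicing-competent luciferase reporter gene; test concentration not given here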
[5] = target: Fibroblast growth factor 10 (Homo sapiens) (UniProt O15520); assay: FGF10 binders on small-molecule microarrays, primary screen, biochemical, small-molecule microarray, 635 nm fluorescence (AID 1102); details: FGF10 binding, fluorescence 635 nm, higher = more signal
Fibroblast growth factor 10 (Homo sapiens), sequence (O15520 whole entry, looked up): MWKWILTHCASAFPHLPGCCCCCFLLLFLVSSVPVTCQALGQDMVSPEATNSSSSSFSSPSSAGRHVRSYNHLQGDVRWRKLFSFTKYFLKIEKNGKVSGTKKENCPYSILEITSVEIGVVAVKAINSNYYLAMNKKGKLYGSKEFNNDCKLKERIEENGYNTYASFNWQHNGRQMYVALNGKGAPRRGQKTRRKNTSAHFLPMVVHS

[6] = system: glycogen synthase kinase-3 (GSK3A per assay name; protocol says GSK3B); assay: GSK3 binders on small-molecule microarrays, primary screen, biochemical, small-molecule microarray, 635 nm fluorescence, GSK3A (AID 1103); details: small-molecule microarray binding, fluorescence 635 nm; higher = more signal; note: the record names both GSK3A and GSK3B
[7] = target: Epidermal growth factor receptor (Homo sapiens) (UniProt P00533); assay: EGFR binders on small-molecule microarrays, primary screen, biochemical, small-molecule microarray, 635 nm fluorescence (AID 1104); details: EGFR binding, higher = more signal;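 note: score merges 667 nm emission intensity with spot signal to noise over triplicate slides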
Epidermal growth factor receptor (Homo sapiens), sequence (P00533 whole entry, looked up): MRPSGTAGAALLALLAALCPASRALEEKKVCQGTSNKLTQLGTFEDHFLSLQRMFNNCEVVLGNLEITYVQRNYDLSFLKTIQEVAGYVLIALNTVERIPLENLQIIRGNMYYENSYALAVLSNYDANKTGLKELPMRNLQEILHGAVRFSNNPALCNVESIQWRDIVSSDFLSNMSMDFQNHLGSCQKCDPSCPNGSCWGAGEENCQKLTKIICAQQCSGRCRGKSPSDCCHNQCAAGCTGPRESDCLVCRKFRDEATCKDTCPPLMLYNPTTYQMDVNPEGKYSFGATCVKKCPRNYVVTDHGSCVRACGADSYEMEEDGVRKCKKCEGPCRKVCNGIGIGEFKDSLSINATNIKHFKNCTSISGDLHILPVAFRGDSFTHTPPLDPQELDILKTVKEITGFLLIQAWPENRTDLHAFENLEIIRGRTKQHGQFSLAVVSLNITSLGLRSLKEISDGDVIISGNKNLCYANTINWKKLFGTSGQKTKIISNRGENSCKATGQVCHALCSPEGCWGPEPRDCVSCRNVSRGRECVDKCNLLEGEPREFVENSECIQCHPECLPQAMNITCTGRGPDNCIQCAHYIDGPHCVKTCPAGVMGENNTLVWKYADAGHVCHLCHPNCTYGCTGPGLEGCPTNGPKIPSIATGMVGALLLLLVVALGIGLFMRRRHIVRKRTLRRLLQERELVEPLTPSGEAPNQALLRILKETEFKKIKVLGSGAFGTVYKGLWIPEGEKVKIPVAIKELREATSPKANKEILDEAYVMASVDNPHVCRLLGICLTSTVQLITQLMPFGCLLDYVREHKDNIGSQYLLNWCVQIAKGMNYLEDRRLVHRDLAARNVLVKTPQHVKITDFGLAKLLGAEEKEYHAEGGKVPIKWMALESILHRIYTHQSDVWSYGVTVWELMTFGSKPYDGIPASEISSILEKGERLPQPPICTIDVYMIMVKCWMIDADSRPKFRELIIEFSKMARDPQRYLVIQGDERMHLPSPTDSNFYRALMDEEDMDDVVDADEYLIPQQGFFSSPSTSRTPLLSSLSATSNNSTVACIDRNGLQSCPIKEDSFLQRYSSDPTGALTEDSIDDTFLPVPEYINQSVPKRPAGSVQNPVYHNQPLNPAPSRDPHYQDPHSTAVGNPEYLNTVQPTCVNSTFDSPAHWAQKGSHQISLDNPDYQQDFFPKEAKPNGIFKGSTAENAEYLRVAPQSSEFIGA

[8] = target: Follistatin-related protein 3 (Homo sapiens) (UniProt O95633); assay: FSTL3 binders on small-molecule microarrays, primary screen, biochemical, small-molecule microarray, 635 nm fluorescence (AID 1105); details: FSTL3 binding, higher = more signal;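 note: score merges emission near 667 nm and signal to noise per printed spot across three slides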
Follistatin-related protein 3 (Homo sapiens), sequence (O95633 whole entry, looked up): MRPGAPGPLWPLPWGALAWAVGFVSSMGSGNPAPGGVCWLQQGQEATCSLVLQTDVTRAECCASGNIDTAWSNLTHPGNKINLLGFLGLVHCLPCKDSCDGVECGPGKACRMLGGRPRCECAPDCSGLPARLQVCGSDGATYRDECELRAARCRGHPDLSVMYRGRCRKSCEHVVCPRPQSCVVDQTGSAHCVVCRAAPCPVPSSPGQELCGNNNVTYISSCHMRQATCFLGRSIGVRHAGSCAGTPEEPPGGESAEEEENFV

[9] = target: Dickkopf-related protein 1 (Homo sapiens) (UniProt O94907); assay: DKK1 binders on small-molecule microarrays, primary screen, biochemical, small-molecule microarray, 635 nm fluorescence scan (AID 1106); details: DKK1 binding, higher = more signal;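 note: score merges emission near 667 nm with signal to noise over three replicate slides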
Dickkopf-related protein 1 (Homo sapiens), sequence (O94907 whole entry, looked up): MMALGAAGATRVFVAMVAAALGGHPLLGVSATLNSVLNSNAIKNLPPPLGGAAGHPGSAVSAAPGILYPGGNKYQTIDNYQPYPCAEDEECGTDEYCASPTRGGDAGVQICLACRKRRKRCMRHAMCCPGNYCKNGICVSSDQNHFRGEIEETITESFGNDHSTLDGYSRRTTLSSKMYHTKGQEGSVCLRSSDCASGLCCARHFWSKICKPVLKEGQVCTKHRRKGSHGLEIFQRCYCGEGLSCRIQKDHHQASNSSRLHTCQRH

[10] = system: Inhibin beta A chain (activin A); assay: INHBA (activin A) binders on microarrays, primary screen, biochemical, small-molecule microarray, 635 nm fluorescence scan (AID 1107); details: small-molecule microarray binding, higher = more signal;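 note: mouse activin A protein probed at 4.33 µg/mL on printed slides; score merges bound-protein fluorescence near 667 nm with spot signal-to-noise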

SMILES	composite z-score [1]	composite z-score [2]	composite z-score [3]	z-score [4]	composite z-score [5]	composite z-score [6]	composite z-score [7]	composite z-score [8]	composite z-score [9]	composite z-score [10]
CC(CCN1CCCc2nc(C)c(C)cc21)=NOC[C@@H](O)COCc1ccco1	1.22	1.57	-0.216	0.58 (inactive)	1.56	1.22	1.76	1.6	2.25	1.96
COc1ccc(COC(=O)NN=C2C[C@@H](O)[C@@H](O)[C@@H]3[C@@H]4C(=O)N(C[C@@H]5CCCO5)C(=O)[C@@H]4CC[C@@H]23)cc1	1.06	-0.288	-0.241	-0.00678 (inactive)	1.01	0.0003	-0.127	-0.139	0.0237	0.203
COC(=O)[C@H](C)NC(=O)CCC1CC(OC(=O)NCc2ccc3c(c2)OCO3)CC2(CCCC(COC(=O)NCCCN3CCCC3=O)O2)O1 (stereo not given in full)	0.842	-0.286	-0.189	0.245 (inactive)	0.601	1.28	0.638	0.856	1.41	-0.109
C=CC[C@@H]1C=C[C@H](ON=C(C)CCN2CCCCc3nc(C)c(C)cc32)[C@@H](CO)O1	1.14	-0.406	-0.804	-0.102 (inactive)	0.497	1.29	1.51	1.43	1.63	1.5
O=C1C[C@@H](O)[C@@H](O)[C@@H]2[C@@H]3C(=O)N(c4ccc(F)cc4F)C(=O)[C@@H]3CC[C@H]12	0.88	-0.0704	-0.511	0.759 (inactive)	0.514	0.662	0.394	0.638	0.597	0.148
CCOC(=O)CCN1C(=O)[C@H]2[C@H]3[C@H](O)[C@H](O)CC(=NNC(=O)OCC)[C@H]3CC[C@H]2C1=O	0.533	-0.55	-0.799	-0.24 (inactive)	0.0385	-0.542	0.459	0.567	0.913	1.26
C=CC[C@@H]1C=C[C@H](ON=C[C@@H](NS(=O)(=O)c2ccc(C)cc2)[C@H](C)C=CCC(=O)OC)[C@@H](CO)O1	0.296	-0.353	-0.642	0.463 (inactive)	0.0083	-0.0166	0.516	0.566	0.619	1.15
CC(C)[C@@H](OCc1ccccc1)[C@H](C)C=NO[C@@H](C)c1cn([C@H](CO)Cc2ccccc2)nn1	0.38	-0.215	-0.357	0.357 (inactive)	-0.045	0.148	-0.0006	0.105	-0.477	-0.245
CCN1C(=O)[C@H]2[C@H]3[C@H](O)[C@H](O)CC(=NOC[C@@H](O)[C@H]4O[C@@H]5OC(C)(C)O[C@@H]5[C@H]4O)[C@@H]3CC[C@H]2C1=O	1.03	-0.242	-0.461	0.217 (inactive)	0.203	-0.246	0.227	0.24	0.284	0.46
COC(=O)[C@H](C)NC(=O)CCC1CC(OC(=O)NCc2cccc3ccccc23)CC2(CCCC(COC(=O)NCc3cccc(C(F)(F)F)c3)O2)O1 (stereo not given in full)	0.988	-0.0508	-0.134	-1.39 (inactive)	0.908	0.611	0.473	0.677	0.303	-0.108
CCO[C@H](c1cc(OC)cc([N+](=O)[O-])c1OC)[C@H](C)[C@@H](OC)[C@H](C)C=CCC(=O)OC	0.535	0.481	-0.133	-0.188 (inactive)	0.278	0.188	0.835	0.723	-0.359	-0.334
COC(=O)[C@H](C)NC(=O)CCC1CC(OC(=O)NCc2ccc3c(c2)OCO3)CC2(CCCC(COC(=O)NCc3ccccc3)O2)O1 (stereo not given in full)	0.343	-0.172	-0.612	-0.66 (inactive)	0.894	0.821	0.293	0.832	0.893	-0.0611
CCN1C(=O)[C@H]2[C@H]3[C@H](O)[C@H](O)CC(=NOC[C@@H](O)COCc4ccco4)[C@H]3CC[C@H]2C1=O	0.667	-1	-2.16	0.0809 (inactive)	-0.169	0.797	0.816	0.757	1.39	1.45
C#CCCCON=C1C[C@@H](O)[C@@H](O)[C@@H]2[C@@H]3C(=O)N(CC)C(=O)[C@@H]3CC[C@H]12	0.581	-0.189	-0.267	0.385 (inactive)	0.301	-0.396	0.285	-0.331	0.209	-0.124
CC(=O)OC[C@H]1O[C@H](CC=NO[C@@H](C)c2cn([C@H](CO)Cc3ccccc3)nn2)C=C[C@@H]1OC(C)=O	0.775	0.101	-0.624	-1.54 (inactive)	1.07	0.517	0.387	1.06	1.05	-0.383
CC(C)=CCCC(C)=CCON=C1C[C@@H](O)[C@@H](O)[C@@H]2[C@@H]3C(=O)N(C4CCCCC4)C(=O)[C@@H]3CC[C@H]12	0.475	-0.107	-0.304	-0.693 (inactive)	0.785	0.701	0.513	1.11	0.873	0.644
COC(=O)[C@@H]1CC[C@H](C)[C@@H](c2ccc(C)cc2)N1C(=O)c1ccc(C=NOC[C@@H](O)[C@H]2O[C@@H]3OC(C)(C)O[C@@H]3[C@H]2O)cc1	0.402	0.0861	-0.357	0.569 (inactive)	0.696	0.479	0.54	0.543	0.595	0.101
CO[C@@H](C(C)C)[C@@H](C)C1OC(=O)CC1O (stereo not given in full)	-0.595	-0.148	-0.0917	0.94 (inactive)	-0.114	-0.051	-0.57	-0.552	-0.166	0.253
O=C1[C@H]2[C@H]3[C@H](O)[C@H](O)CC(=NOC[C@@H](O)COCc4ccco4)[C@@H]3CC[C@H]2C(=O)N1Cc1ccc2c(c1)OCO2	0.867	-0.387	-1.42	-0.119 (inactive)	-0.454	1.3	1.15	0.9	1.47	0.506
CC(=O)OC[C@H]1O[C@H](CCON=C(C)CCN2CCCc3nc(C)c(C)cc32)C=C[C@@H]1OC(C)=O	0.773	-0.108	-0.408	1.06 (inactive)	0.932	1.24	0.986	1.16	0.735	0.965
CC(C)[C@H](NC(=O)OC(C)(C)C)[C@@H](O)CC(=O)C(C)(C)C	0.447	-0.268	-0.428	-0.275 (inactive)	0.159	-0.191	0.327	0.29	0.513	-0.0828
CCOC(=O)[C@H](CC(C)C)NC(=O)CCC1CC(OC(=O)NCc2ccc3c(c2)OCO3)CC2(CCCC(COC(=O)NCc3ccccc3)O2)O1 (stereo not given in full)	0.58	-0.197	-0.495	-0.403 (inactive)	0.713	0.486	0.316	0.675	0.425	-0.0973
O=C(NN=C1C[C@@H](O)[C@@H](O)[C@@H]2[C@@H]3C(=O)N(Cc4ccc5c(c4)OCO5)C(=O)[C@@H]3CC[C@@H]12)OCc1ccccc1	-0.0768	0.618	0.828	-1.41 (inactive)	-0.319	-0.456	-0.254	-0.408	-0.465	0.319
CCC1=NOC(CCC2CC(OC(=O)NCc3cccc4c3OCO4)CC3(CCCC(COC(=O)NCCc4ccc(Cl)cc4)O3)O2)C1 (stereo not given)	0.354	-0.0936	-0.341	0.116 (inactive)	1.41	0.173	-0.0917	0.147	0.119	0.0081
CON=C(C)CCC(=O)OC[C@H]1O[C@H](C#Cc2ccccc2)C=C[C@@H]1Oc1ccc(C)cc1	0.699	0.0281	-0.22	0.825 (inactive)	0.19	-0.252	0.252	0.407	0.572	0.719
